Whole data set: some 35,000 sequences, median “fluorescence intensity (a.u.)” near 10,000, cut for the highest 2% near 52,000. Only a selection was taken, and the highest values are over-represented in it overall.

In the test the target is T1, OsWOX13 (Oryza sativa, UniProt Q5QMM3 1-267).
T1 sequence: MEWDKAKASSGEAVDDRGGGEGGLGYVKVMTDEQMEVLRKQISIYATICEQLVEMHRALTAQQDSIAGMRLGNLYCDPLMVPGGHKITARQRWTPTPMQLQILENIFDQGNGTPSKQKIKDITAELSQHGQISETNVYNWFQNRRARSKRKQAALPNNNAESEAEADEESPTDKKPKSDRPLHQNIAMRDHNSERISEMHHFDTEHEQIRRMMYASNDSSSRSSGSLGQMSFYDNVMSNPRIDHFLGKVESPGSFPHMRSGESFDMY
As to the kind of experiment: protein-binding microarray (RPBM); PBS, 2% BSA, 51.3 ng/ul salmon testes DNA, 50 uM zinc acetate, 200 nM TF, 25 C, 1 h; high values mean tight binding. The following applies: protein: recombinant; tags: N-terminal polyhistidine and DsRed monomer fusion (pET32a); label: CyDye5-dUTP incorporated in the synthesized complementary strand; 3' TTTTT single-stranded linker to array surface; dsDNA, one strand shown. In short, it runs like this:
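The binding signal is fluorescence intensity per array feature (arbitrary units). Readings came from an Axon 4000B scanner after a washed, 2% BSA-blocked, double-stranded custom Agilent array had been incubated for 1 h at 25 °C with 200 nM protein and 50 µM zinc acetate. The protein was a Ni–NTA-purified transcription factor fused N-terminally to polyhistidine and DsRed, expressed in E. coli BL21-CodonPlus.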
Regarding “GGAACAGGTACCATAATTGTTAATAACCTAATACTGGGCCCGGAGTCACCTAGTGCAG”, the binding signal is 5270 fluorescence intensity (a.u.).

Turning to “CATAAATTAATTTGTTCACGTCACATTATATACAGTTGTACGGAGTCACCTAGTGCAG”, the binding signal is 55000 fluorescence intensity (a.u.).

Turning to “TACCTTAATTTATTGATTGCACTCTTGTTCTCACACGGTTCGGAGTCACCTAGTGCAG”, the binding signal is 53200 fluorescence intensity (a.u.).

Turning to “GTAGATATTGATGATTTATATAACTTTGTTGTTGATGACTCGGAGTCACCTAGTGCAG”, the binding signal is 14500 fluorescence intensity (a.u.).

Take “TAGTAGATTGATTTCCTTAACCGAATATAGCAGGAATCCGCGGAGTCACCTAGTGCAG”: the binding signal is 52900 fluorescence intensity (a.u.).

As for “TAAGACTAATTATTCTTTTAGTAATAGACGACGTACTCGCCGGAGTCACCTAGTGCAG”, the binding signal was 22300 fluorescence intensity (a.u.).

As to “GATAAGTGATTGATTAACTACTAATTTAATTATCACTGTGCGGAGTCACCTAGTGCAG”, the binding signal was 63300 fluorescence intensity (a.u.).

As to “GTTTCGTCTCGTAATTTACACGCAATCTGTGTAATTAGTTCGGAGTCACCTAGTGCAG”, the binding signal is 7230 fluorescence intensity (a.u.).

As for “ACGATCAAATTTAGACATGGAAACTCGTGACTGTGCTTATCGGAGTCACCTAGTGCAG”, the binding signal is 6550 fluorescence intensity (a.u.).

As to “TTTTCTTTCTTGATTGGGAAGGAAATTGGTGGTTAATCTCCGGAGTCACCTAGTGCAG”, the binding signal was 23700 fluorescence intensity (a.u.).

With “ACTTGTAGTAATTTAATTTGAAATTCTGTTCTTGCCTCTGCGGAGTCACCTAGTGCAG”, the binding signal is 6760 fluorescence intensity (a.u.).

In the case of “ACCAATTATAAACACAAGTTAATGGGCAAATGACATGGAACGGAGTCACCTAGTGCAG”, the binding signal was 11500 fluorescence intensity (a.u.).

As for “GCTCTAAGGGTGGGTTTTGATGGGAGGTTTTGGATGGATACGGAGTCACCTAGTGCAG”, the binding signal was 6370 fluorescence intensity (a.u.).

For the sequence “ATTAAGATTGATTAATTGTTGCTTGGTTAATAGCCACTTACGGAGTCACCTAGTGCAG”, the binding signal is 47500 fluorescence intensity (a.u.).

For the sequence “ATCCGTCATCTGATTTAATCTCATACGTCCGCTATCCTCCCGGAGTCACCTAGTGCAG”, the binding signal was 4210 fluorescence intensity (a.u.).

Consider “GTGCAATTTAACTCCATAAATTACTTTCAGAAATGTGCAGCGGAGTCACCTAGTGCAG”, for which the binding signal was 11300 fluorescence intensity (a.u.).

As to “CGGTTAGATTACATTGGTACCTCATGATATCTCGTACCTCCGGAGTCACCTAGTGCAG”, the binding signal is 4680 fluorescence intensity (a.u.).

In the case of “TTGATTAATTTATTTATAGTTTTGTGAAAGTTTGCGCCGTCGGAGTCACCTAGTGCAG”, the binding signal is 57900 fluorescence intensity (a.u.).

Take “AACATTGATTAATATTGGTCAAAATATTTTCAACTCTAAACGGAGTCACCTAGTGCAG”: the binding signal is 19200 fluorescence intensity (a.u.).

With “CTTAAATTGATTTATTTTGGAACGGAGAGAGTAATATGCACGGAGTCACCTAGTGCAG”, the binding signal was 53500 fluorescence intensity (a.u.).

With “TCTTCACATGAATGATGAAATTGCTAGTAGCATGTCTTCACGGAGTCACCTAGTGCAG”, the binding signal was 3410 fluorescence intensity (a.u.).

Turning to “CTTTGATTACATCAAGCCACTGAATTATCAGTTATAATCTCGGAGTCACCTAGTGCAG”, the binding signal is 23100 fluorescence intensity (a.u.).

On to “CTGATTAGTGATTTATTTAATTTGAGGAATCATTTTGGCACGGAGTCACCTAGTGCAG”, for which the binding signal is 64900 fluorescence intensity (a.u.).

As for “GTTAGGGTTTTCTTTTGATTGTCAGGGTTTTCTTTTGATTCGGAGTCACCTAGTGCAG”, the binding signal is 3960 fluorescence intensity (a.u.).

Regarding “GCTGACAGGGACAATCGGATGGAGCAGAATGTCTGAACGTCGGAGTCACCTAGTGCAG”, the binding signal was 11000 fluorescence intensity (a.u.).

Take “GAGCAAAACAATAATTAAATATATTTTGATAATAAATTTGCGGAGTCACCTAGTGCAG”: the binding signal was 3560 fluorescence intensity (a.u.).

Take “CTTAATTAGCATGAAACACAAGTAGTATATGATTACACCACGGAGTCACCTAGTGCAG”: the binding signal is 33100 fluorescence intensity (a.u.).

Take “ATATCAATCCGATGATATTAATTTTAGCAAATAAAATTTACGGAGTCACCTAGTGCAG”: the binding signal was 5130 fluorescence intensity (a.u.).

In the case of “GATAACGTGGCCAAATTATATCAGACGTTCATGTTTAGATCGGAGTCACCTAGTGCAG”, the binding signal is 5800 fluorescence intensity (a.u.).

Consider “TCTAATGATGATTGTAAGCCGTACAATTTACTAAAAGATACGGAGTCACCTAGTGCAG”, for which the binding signal is 15000 fluorescence intensity (a.u.).

Turning to “ATGAATAAGCTATTAGATTGACTATAGATAAATTGGAGCTCGGAGTCACCTAGTGCAG”, the binding signal is 18200 fluorescence intensity (a.u.).

Consider “GTTTTAGCTAATATTTAATTAATCATGTGCTAATGAGCTACGGAGTCACCTAGTGCAG”, for which the binding signal is 8590 fluorescence intensity (a.u.).

Take “TATTGATTGATTGGTTAGTACTACAGTACTGTAGGAGTGGCGGAGTCACCTAGTGCAG”: the binding signal is 64700 fluorescence intensity (a.u.).

As to “TATAACTAAAATTATATTTGTAAGTTTAGTTGATATGACACGGAGTCACCTAGTGCAG”, the binding signal is 6390 fluorescence intensity (a.u.).

In the case of “AGTAATTTTGGTACAATTAATAAATAAATCTGATACCTCACGGAGTCACCTAGTGCAG”, the binding signal is 21200 fluorescence intensity (a.u.).

With “AAGAAAATTTAAAACAATTGATTACATACTAAATTAATATCGGAGTCACCTAGTGCAG”, the binding signal was 9840 fluorescence intensity (a.u.).

Regarding “CCTGCACAATCACTGGCTGATGCATCTGCAATGTCACCAACGGAGTCACCTAGTGCAG”, the binding signal is 4350 fluorescence intensity (a.u.).

As for “TTAATTAATTGCTAATTACACTAATTAATTTATTGATAGCCGGAGTCACCTAGTGCAG”, the binding signal was 65200 fluorescence intensity (a.u.).

“TCATTAACACATAATTAATTAAGTACTCCCTCCGTATTTTCGGAGTCACCTAGTGCAG”: the binding signal was 20200 fluorescence intensity (a.u.).

Take “AAAATTAAATTGATGGTATTACTAGCATTAATTAGCCACTCGGAGTCACCTAGTGCAG”: the binding signal is 62800 fluorescence intensity (a.u.).

For “GCCTGATTAATTGATTAATTCTCCAGCTGCATCACATTGACGGAGTCACCTAGTGCAG”, the binding signal was 63700 fluorescence intensity (a.u.).

On to “GTTCATGCAATAACGTTAATTTGGGACTAGATTAGTATCCCGGAGTCACCTAGTGCAG”, for which the binding signal was 7620 fluorescence intensity (a.u.).

As for “CATTTGCTAATGATGGATTAATTAGGCTTAATAAATTTGTCGGAGTCACCTAGTGCAG”, the binding signal is 19900 fluorescence intensity (a.u.).

Consider “AATCAAATCATCTCATCAAAGTCCAATCCCGCTAGCTCCACGGAGTCACCTAGTGCAG”, for which the binding signal is 9000 fluorescence intensity (a.u.).

With “ATAACTAATATAATCGAACCTGCCTCACTTAATATGTGGCCGGAGTCACCTAGTGCAG”, the binding signal is 4830 fluorescence intensity (a.u.).

Take “TTTTGATTTGCCACATTTGCAGTGGCATGGATCCAATTAACGGAGTCACCTAGTGCAG”: the binding signal was 15000 fluorescence intensity (a.u.).

For “AGATACTTAATTAGTGTCTTCTATAAGCAAAGGTCAGGAACGGAGTCACCTAGTGCAG”, the binding signal was 11300 fluorescence intensity (a.u.).

“TTTTCTGGTGGCAAGATGATTGAGATATACACCTTGAAGTCGGAGTCACCTAGTGCAG”: the binding signal is 7690 fluorescence intensity (a.u.).

For the sequence “TTATTAGATGATGATTATTTTGAGAAGGTTTCTTAGGATGCGGAGTCACCTAGTGCAG”, the binding signal was 12900 fluorescence intensity (a.u.).

In the case of “TCTGACCTGTATACTAATTTATGACCATATACTTAATCAACGGAGTCACCTAGTGCAG”, the binding signal is 5380 fluorescence intensity (a.u.).

For “ATAGATAGATTTCTCCATAAGTAATTACATTGTAGGTAGGCGGAGTCACCTAGTGCAG”, the binding signal is 28500 fluorescence intensity (a.u.).

Consider “TGCTAATGGCGGCCATAGATTTGTACAAGTATCAGCTGAGCGGAGTCACCTAGTGCAG”, for which the binding signal is 4480 fluorescence intensity (a.u.).

In the case of “ATATAGTTGTGATTAATTAGTGAGTAGAGTGTGATACCTGCGGAGTCACCTAGTGCAG”, the binding signal is 22100 fluorescence intensity (a.u.).

For “GCATAACTAATTGTTGTTGCACATATTTTCTTTATAAAGCCGGAGTCACCTAGTGCAG”, the binding signal was 15500 fluorescence intensity (a.u.).

As to “AGTTTGGATTTTGGTTGAAATTGAAGATAATGTGACTGAACGGAGTCACCTAGTGCAG”, the binding signal was 3240 fluorescence intensity (a.u.).

In the case of “AAATCATTAATAGTGCGTGATTAATTGAGTATTAATTATTCGGAGTCACCTAGTGCAG”, the binding signal is 8480 fluorescence intensity (a.u.).

The record behind these values is paper PMC7819943, “Rice protein-binding microarrays: a tool to detect cis-acting elements near promoter regions in rice”.
